In PubChem BioAssay (NCATS):
Results filed as inconclusive are left out. Entries that show only a call come without a potency. The source made the active and inactive calls. Calls follow the shape of the dose curve; as a rule, active = well fitted curve in the direction sought with a large enough effect; inconclusive = small, poorly fitted or top-dose-only effect, or another doubt; inactive = no such curve, though single readings can be large; an effect the other way counts as inactive or inconclusive.

Assays:
[1] = Quantitative High-Throughput drug screen in 47 multiple myeloma cell lines against the NCATS MIPE library collection: ARD_JJKsccE7 cell viability assay (AID 1918929)
Procedure, shortened: (§1)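 Relative luminescence from CellTiter-Glo served as the viability signal, referenced to DMSO-treated (100%) and cell-free medium (0%) controls. Treatment lasted 48 hours at 37C with 500 cells per well.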

[2] = Quantitative High-Throughput drug screen in 47 multiple myeloma cell lines against the NCATS MIPE library collection: Karpas620_DSMZ cell viability assay (AID 1918959); also: nearly all actives have a fitted effect of over 30% in size
Procedure, shortened: (§2)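 qHTS of the MIPE 4.0 collection: 500 myeloma cells/well, 48 h drug exposure at 37C in 5% CO2, then CellTiter-Glo for 5 min at room temperature before luminescence reading.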

[3] = Quantitative High-Throughput drug screen in 47 multiple myeloma cell lines against the NCATS MIPE library collection: KMM1_JCRB cell viability assay (AID 1918960); also: nearly all actives have a fitted effect of over 30% in size
Procedure, shortened: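 Each line was plated at 500 cells/well and treated 48 h with library drugs. Viability came from CellTiter-Glo luminescence relative to DMSO and cell-free medium controls.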

[4] = Quantitative High-Throughput drug screen in 47 multiple myeloma cell lines against the NCATS MIPE library collection: JIM3_ECACC cell viability assay (AID 1918963; also: nearly all actives have a fitted effect of over 35% in size)
Procedure, shortened: as §2

[5] = Quantitative High-Throughput drug screen in 47 multiple myeloma cell lines against the NCATS MIPE library collection: INA6_PLB cell viability assay (AID 1918965; also: nearly all actives have a fitted effect of over 55% in size)
Procedure, shortened: (§3)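 Luminescent ATP measurement with CellTiter-Glo gives viability, scaled between DMSO-only wells (100%) and media-only wells (0%). Cells, 500 per well, faced library compounds for 48 hours at 37C.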

[6] = Quantitative High-Throughput drug screen in 47 multiple myeloma cell lines against the NCATS MIPE library collection: H1112_PLB cell viability assay (AID 1918967; also: nearly all actives have a fitted effect of over 30% in size)
Procedure, shortened: as §1

[7] = Quantitative High-Throughput drug screen in 47 multiple myeloma cell lines against the NCATS MIPE library collection: Karpas25_ECACC cell viability assay (AID 1918968; also: nearly all actives have a fitted effect of over 35% in size)
Procedure, shortened: as §1

[8] = Quantitative High-Throughput drug screen in 47 multiple myeloma cell lines against the NCATS MIPE library collection: KMS12BM_JCRB cell viability assay (AID 1918971); also: nearly all actives have a fitted effect of over 35% in size
Procedure, shortened: (§4)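 Myeloma cells (500 per well) were exposed to MIPE 4.0 compounds by pin transfer and incubated 48 hours at 37C, 5% CO2. Viability was read as ATP by CellTiter-Glo luminescence, normalised to DMSO (100%) and media-only (0%) wells.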

[9] = Quantitative High-Throughput drug screen in 47 multiple myeloma cell lines against the NCATS MIPE library collection: KMS12PE_JCRB cell viability assay (AID 1918972); also: nearly all actives have a fitted effect of over 30% in size
Procedure, shortened: as §3

[10] = Quantitative High-Throughput drug screen in 47 multiple myeloma cell lines against the NCATS MIPE library collection: KMS20_JCRB cell viability assay (AID 1918973); also: nearly all actives have a fitted effect of over 45% in size
Procedure, shortened: as §1

[11] = Quantitative High-Throughput drug screen in 47 multiple myeloma cell lines against the NCATS MIPE library collection: MMM1_PLB cell viability assay (AID 1918976); also: nearly all actives have a fitted effect of over 35% in size
Procedure, shortened: (§5)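 qHTS format: cells plated (500/well), pin-dosed with MIPE 4.0 compounds, kept 48 h at 37 °C. Readout was CellTiter-Glo luminescence, median RLU.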

[12] = Quantitative High-Throughput drug screen in 47 multiple myeloma cell lines against the NCATS MIPE library collection: MOLP8_DSMZ cell viability assay (AID 1918977); also: nearly all actives have a fitted effect of over 45% in size
Procedure, shortened: as §5

[13] = Quantitative High-Throughput drug screen in 47 multiple myeloma cell lines against the NCATS MIPE library collection: NCIH929_DSMZ cell viability assay (AID 1918978); also: nearly all actives have a fitted effect of over 35% in size
Procedure, shortened: as §5

[14] = Quantitative High-Throughput drug screen in 47 multiple myeloma cell lines against the NCATS MIPE library collection: Karpas417_ECACC cell viability assay (AID 1918961); settings: Karpas417 myeloma viability, CellTiter-Glo ATP luminescence, 48 h; viability (% of DMSO): at 45.8 µM (top of the series)
Procedure, shortened: as §3

[15] = Quantitative High-Throughput drug screen in 47 multiple myeloma cell lines against the NCATS MIPE library collection: KHM11_PLB cell viability assay (AID 1918962); also: nearly all actives have a fitted effect of over 35% in size
Procedure, shortened: as §2

[16] = Quantitative High-Throughput drug screen in 47 multiple myeloma cell lines against the NCATS MIPE library collection: JIM1_ECACC cell viability assay (AID 1918964)
Procedure, shortened: as §1

[17] = Quantitative High-Throughput drug screen in 47 multiple myeloma cell lines against the NCATS MIPE library collection: JJN3_DSMZ cell viability assay (AID 1918966; also: nearly all actives have a fitted effect of over 50% in size)
Procedure, shortened: as §1

[18] = Quantitative High-Throughput drug screen in 47 multiple myeloma cell lines against the NCATS MIPE library collection: KMS27_JCRB cell viability assay (AID 1918970); settings: KMS27 myeloma cells, CellTiter-Glo ATP viability, 48 h; viability (% of DMSO): at 45.8 µM (top of the series); also: nearly all actives have a fitted effect of over 30% in size
Procedure, shortened: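 CellTiter-Glo luminescence after 48 h drug exposure at 37 °C; 500 cells/well, 1536-well format, pin-tool compound addition; DMSO = 100%, media-only = 0% viability.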

[19] = Quantitative High-Throughput drug screen in 47 multiple myeloma cell lines against the NCATS MIPE library collection: KMS21BM_JCRB cell viability assay (AID 1918974); settings: ATP luminescence, 48 h; viability: at 45.8 µM (top of the series)
Procedure, shortened: as §1

[20] = Quantitative High-Throughput drug screen in 47 multiple myeloma cell lines against the NCATS MIPE library collection: KMS26_JCRB cell viability assay (AID 1918975); also: nearly all actives have a fitted effect of over 45% in size
Procedure, shortened: as §4
Potency is read from the fitted curve at half-maximal effect.

SMILES | Potency [1] | Potency [2] | Potency [3] | Potency [4] | Potency [5] | Potency [6] | Potency [7] | Potency [8] | Potency [9] | Potency [10] | Potency [11] | Potency [12] | Potency [13] | Potency [14] | Potency [15] | Potency [16] | Potency [17] | Potency [18] | Potency [19] | Potency [20]
NC(=O)c1ncn([C@@H]2O[C@H](CO)[C@@H](O)[C@@H]2O)c1O | inactive | inactive | inactive | inactive | inactive | inactive | inactive | inactive | inactive | inactive | 2.64 µM (active) | inactive | inactive |  |  |  |  |  |  | 
COc1cc(OC)cc(-c2ccc3ncc4ccc(=O)n(-c5ccc(N6CCNCC6)c(C(F)(F)F)c5)c4c3c2)c1 | 2.64 µM (active) |  | 2.96 µM (active) | 10.5 µM (active) | 3.72 µM (active) | 2.09 µM (active) | 2.96 µM (active) | 5.26 µM (active) | 3.72 µM (active) | 4.18 µM (active) | 7.43 µM (active) | 4.18 µM (active) | 3.72 µM (active) | 2.35 µM (active) | 5.9 µM (active) | 3.72 µM (active) | 5.9 µM (active) | 1.66 µM (active) | 5.26 µM (active) | 5.9 µM (active)
Cc1ccc(O)c(C(CCN(C(C)C)C(C)C)c2ccccc2)c1 (configuration not stated) | inactive | inactive | inactive | inactive |  | inactive | inactive | inactive | inactive |  |  |  | inactive |  |  |  | inactive |  | 9.35 µM (active) | 
Nc1ccn(C2CO[C@H](CO)O2)c(=O)n1 (some centres not stated) | inactive | inactive | inactive |  |  | inactive | inactive | 0.833 µM (active) |  |  | 4.69 µM (active) |  | inactive |  |  |  |  | inactive |  | 
C=C1C[C@@]2(O)O[C@@]3(C[C@H]2C(C)C)[C@H](C)CC[C@H]13 | inactive | inactive |  |  | inactive | inactive |  | inactive | inactive | inactive |  | inactive | inactive |  |  |  | inactive | inactive |  | 
CN(N=O)C(=O)N[C@H]1C(O)OC(CO)[C@@H](O)[C@H]1O (some centres not stated) | inactive | inactive | inactive |  |  | inactive | inactive |  |  |  |  | inactive | inactive |  |  |  |  |  |  | 
COc1cc(C)c(C=CC(C)=CC=CC(C)=CC(=O)O)c(C)c1C | inactive | 7.43 µM (active) |  |  | 5.26 µM (active) | inactive | inactive |  |  |  |  |  | inactive | inactive |  | inactive |  |  |  | inactive
Cn1cnc2c(F)c(Nc3ccc(Br)cc3F)c(C(=O)NOCCO)cc21 | 0.0033 µM (active) | 0.0833 µM (active) |  |  | 0.0187 µM (active) |  |  |  | inactive | 0.0662 µM (active) |  | inactive |  |  |  |  |  |  |  | 
Cn1cc(C2=C(c3c4n(c5ccccc35)CCC(CN)C4)C(=O)NC2=O)c2ccccc21 (configuration not stated) | 7.43 µM (active) |  | 13.2 µM (active) | 10.5 µM (active) | 3.72 µM (active) | 7.43 µM (active) | 7.43 µM (active) | 14.8 µM (active) | 8.33 µM (active) | 6.62 µM (active) | 20.9 µM (active) | 13.2 µM (active) | 7.43 µM (active) | 9.35 µM (active) | 7.43 µM (active) | 8.33 µM (active) | 9.35 µM (active) | 8.33 µM (active) | 7.43 µM (active) | 18.7 µM (active)
OCCN1C[C@H](O)[C@@H](O)[C@H](O)[C@@H]1CO | inactive | inactive |  | inactive |  | inactive | inactive | inactive | inactive |  |  |  | inactive |  |  |  |  | inactive |  | inactive
O=C(CN1C(=O)C2(CCCC2)NC[C@H]1c1cc(F)cc(F)c1)Nc1ccc2c(c1)C[C@@]1(C2)C(=O)Nc2ncccc21 | inactive | inactive |  |  | inactive | inactive | inactive | inactive |  |  |  |  | inactive | inactive |  | 18.7 µM (active) |  |  |  | inactive
C=CC(=O)Nc1cc(NC(=O)c2ccc(C)c(NC(=O)c3ccno3)c2)cc(C(F)(F)F)c1 | 5.9 µM (active) | 8.33 µM (active) | 5.9 µM (active) |  | 16.6 µM (active) | 18.7 µM (active) | 14.8 µM (active) | 23.5 µM (active) | 8.33 µM (active) |  | 20.9 µM (active) | 18.7 µM (active) | 16.6 µM (active) |  |  |  | 18.7 µM (active) |  |  | 18.7 µM (active)
CN[C@H](CC(C)C)C(=O)N[C@H]1C(=O)N[C@@H](CC(N)=O)C(=O)N[C@@H]2C(=O)N[C@H]3C(=O)N[C@H](C(=O)N[C@H](C(=O)O)c4cc(O)cc(O)c4-c4cc3ccc4O)[C@H](O)c3ccc(c(Cl)c3)Oc3cc2cc(c3O[C@@H]2O[C@H](CO)[C@@H](O)[C@H](O)[C@@H]2O[C@H]2C[C@](C)(N)[C@H](O)[C@H](C)O2)Oc2ccc(cc2Cl)[C@H]1O | 0.0023 µM (active) | inactive | inactive | inactive |  | inactive |  |  | inactive |  |  | inactive | inactive |  |  |  | inactive |  |  | inactive
